In the library only some 6.7% were active in any assay of this set; here they are far more common.
T cruzi growth-1: inhibitors of T. cruzi proliferation. T. cruzi beta-gal in NIH3T3, GalScreen luminescence, 90 h. inhibition, % at 8.34 µM. 5.9% of 77,000 active. AID 624255;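 active = mean inhibition above about 93%, with at least 55% of replicates each passing it, limit read from the data, passing the limit was not always enough; inconclusive = only one of those two conditions holds; inactive = neither condition holds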
Pf Dd2 growth: blocks growth of Plasmodium falciparum Dd2 parasites | P. falciparum Dd2 growth, SYBR Green, 72 h; hits give low values | activity change, % at 10 µM | 2.3% of 94,000 active; in the data active = activity change below about -80%; inconclusive = no clear call, values can overlap the other calls
C diff HTS: blocks growth of Clostridium difficile | Clostridium difficile clinical isolate growth, OD600, 24 h; hits give low values | 0.25% of 86,000 active | growth activity, negative = inhibition, % at 16 µg/mL (by protocol);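 active = mean growth activity at or below -80% and every replicate also at or below -80%; inconclusive = mean at or below -80% but some replicate above -80%; inactive = mean growth activity above -80%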;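 note: 0% = DMSO wells and -100% = levofloxacin 16 µg/mL wells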
T cruzi growth-2: blocks T. cruzi growth in NIH3T3 host cells; shares compounds with T cruzi growth-1; T. cruzi beta-gal in NIH3T3, GalScreen luminescence, 90 h; inhibition, % at 8.35 µM; 72% of 5,600 active; AID 651739;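 active = mean replicate inhibition above about 95% and at least 55% of replicates individually reaching it, limit read from the data; inconclusive = only one of the two criteria is met; inactive = neither criterion is met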
T cruzi growth-3: Trypanosoma cruzi proliferation inhibition; shares compounds with T cruzi growth-1; T. cruzi beta-gal in NIH3T3, GalScreen luminescence, 90 h; inhibition, % at 2.09 µM; 21% of 5,600 active; AID 651740;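 active = mean inhibition above about 95%, with at least 55% of replicates also reaching it, limit read from the data; inconclusive = meets just one of the two conditions; inactive = meets neither condition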;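 note: plate controls were neutral control median for no effect and positive control median for full effect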
NIH3T3 tox: kills mouse NIH/3T3 fibroblasts; cytotoxicity (signal decrease), % at 8.35 µM; shares compounds with T cruzi growth-1; AID 651742; NIH/3T3 viability, CellTiter-Glo ATP luminescence, 90 h; 14% of 5,600 active;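 active = mean signal decrease across replicates above about 35% based on untreated-well scatter, with enough replicates individually passing, limit read from the data; inconclusive = no rule stated though some were filed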;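 note: 0% = median of neutral control wells and 100% = median of positive control wells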
3T3 cytotox 2: kills mouse NIH/3T3 fibroblasts; shares compounds with T cruzi growth-1; NIH/3T3 viability, CellTiter-Glo ATP luminescence, 90 h; inhibition, % at 24.9 µM; 56% of 5,600 active; AID 651744;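 active = mean loss of cell viability signal at or above a set limit, and enough replicates individually reaching it; inconclusive = meets only the mean limit or only the replicate share; inactive = meets neither condition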;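 note: 0% = median of neutral control wells and 100% = median of positive control wells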
* hit, by the source's call; ? = inconclusive; nt = no result shown.

SMILES	T cruzi growth-1	Pf Dd2 growth	C diff HTS	others
Cc1ccc(S(=O)(=O)Nc2ccc3c(c2)CC(=O)N([C@@H](C)CO)C[C@H](C)[C@H](CN(C)CC2CCCCC2)O3)cc1	28	-3	1
CC(C)NC(=O)Nc1ccc2c(c1)C(=O)N(C)[C@H]1CC[C@@H](CC(=O)NC3CCCCC3)O[C@H]1CO2	-21	6	1
C[C@@H]1CCCCO[C@@H](CN(C)CC2CCCCC2)[C@H](C)CN([C@@H](C)CO)C(=O)c2cc(NC(=O)Nc3cccc4ccccc34)ccc2O1	117	-79	2
C[C@H]1CN([C@@H](C)CO)S(=O)(=O)c2ccc(C#CC3CC3)cc2O[C@@H]1CN(C)Cc1ccccc1F	112*	-26	38	T cruzi growth-2=97*;T cruzi growth-3=117*;NIH3T3 tox=2;3T3 cytotox 2=104*
C[C@H](CO)N1C[C@H](C)[C@@H](CN(C)Cc2ccccn2)Oc2cc(-c3ccccc3)ccc2S1(=O)=O	51	-40	-6
C[C@@H]1CN([C@H](C)CO)C(=O)c2cc(NC(=O)Nc3cccc4ccccc34)ccc2O[C@@H](C)CCCCO[C@H]1CN(C)S(=O)(=O)c1ccccc1	-33	-33	-2
O=C(C[C@H]1CC[C@H](NS(=O)(=O)c2ccc(F)cc2)[C@@H](CO)O1)NC1CCC1	-21	16	5
C[C@@H]1CN([C@@H](C)CO)C(=O)c2cccc(NS(=O)(=O)c3cn(C)cn3)c2O[C@@H]1CN(C)S(=O)(=O)c1cccs1	-5	17	-1
CC(C)CC#Cc1ccc2c(c1)O[C@H](CN(C)C(=O)NC(C)C)[C@@H](C)CN([C@@H](C)CO)S2(=O)=O	70	-33	nt
CCCNC(=O)N(C)C[C@H]1Oc2cc(C#CCN(C)C)ccc2S(=O)(=O)N([C@@H](C)CO)C[C@@H]1C	?	-4	-4	T cruzi growth-2=88;T cruzi growth-3=36;NIH3T3 tox=-24;3T3 cytotox 2=-20
O=C(Nc1ccc(C(F)(F)F)cc1)Nc1ccc2c(c1)[C@@H]1C[C@@H](CC(=O)N3CCc4ccccc4C3)O[C@@H](CO)[C@@H]1O2	77	-52	11
C[C@@H]1CCCCO[C@H](CN(C)C(=O)Nc2ccc(C(F)(F)F)cc2)[C@H](C)CN([C@@H](C)CO)C(=O)c2cc(NS(=O)(=O)c3ccccc3)ccc2O1	77	-79	5
O=C(Nc1ccc(C(F)(F)F)cc1)N[C@H]1CC[C@@H](CCNC(=O)c2ccccc2F)O[C@H]1CO	139*	-22	2	T cruzi growth-2=45;T cruzi growth-3=31;NIH3T3 tox=-14;3T3 cytotox 2=-4
Cc1ccccc1S(=O)(=O)N1[C@@H](C#N)[C@H](c2ccc(-c3ccccc3)cc2)[C@@H]1CO	102*	-61	3	T cruzi growth-2=82;T cruzi growth-3=17;NIH3T3 tox=7;3T3 cytotox 2=18
CCNC(=O)[C@H]1[C@H](CO)[C@H]2Cn3c(ccc(C4=CCCCC4)c3=O)[C@@H]1N2Cc1ccncc1	6	-24	-1
C[C@H]1CCCCO[C@@H](CN(C)C(=O)Nc2ccc3c(c2)OCO3)[C@@H](C)CN([C@@H](C)CO)C(=O)c2cc(NC(=O)NC3CCCCC3)ccc2O1	118*	-47	-16	T cruzi growth-2=113*;T cruzi growth-3=67;NIH3T3 tox=-3;3T3 cytotox 2=-12
COc1cccc(S(=O)(=O)N(C)C[C@@H]2Oc3cc(Br)ccc3S(=O)(=O)N([C@@H](C)CO)C[C@@H]2C)c1	nt	-56	7
C[C@@H]1CCCCO[C@@H](CN(C)Cc2ccc(Cl)c(Cl)c2)[C@@H](C)CN([C@H](C)CO)C(=O)c2cc(NC(=O)c3ccccc3)ccc2O1	96*	-14	5	T cruzi growth-2=114*;T cruzi growth-3=49;NIH3T3 tox=5;3T3 cytotox 2=14
C[C@@H]1CCCCO[C@@H](CN(C)CC2CCCCC2)[C@@H](C)CN([C@H](C)CO)C(=O)c2cc(NC(=O)Nc3ccc(C(F)(F)F)cc3)ccc2O1	102	-44	-10
CCCC(=O)N1CC2(C1)CN(Cc1cccnc1)[C@H](CO)c1[nH]c3cc(OC)ccc3c12	nt	-21	6
C/C=C/c1ccc2c(c1)O[C@@H](CN(C)C(=O)COC)[C@H](C)CN([C@H](C)CO)S2(=O)=O	nt	-6	0
Cc1noc(C)c1S(=O)(=O)Nc1ccc2c(c1)C(=O)N([C@H](C)CO)C[C@H](C)[C@@H](CN(C)S(=O)(=O)c1cccs1)O2	nt	10	-10
COc1ccc(CN(C)C[C@@H]2OCCCC[C@@H](C)Oc3ccc(NC(=O)Nc4ccc(C(F)(F)F)cc4)cc3C(=O)N([C@@H](C)CO)C[C@@H]2C)cc1	77	-58	-43
CN(C)C(=O)c1ccc(-c2ccc3c(c2)[C@H]2[C@H](CCN2C(=O)c2ccc4c(c2)OCO4)[C@@H](CO)N3)cc1	101*	-3	-6	T cruzi growth-2=105*;T cruzi growth-3=74;NIH3T3 tox=0;3T3 cytotox 2=1
CNC[C@@H]1Oc2ccc(NS(=O)(=O)c3cccs3)cc2C(=O)N([C@@H](C)CO)C[C@@H]1C	71	14	3
SMILES	T cruzi growth-1	Pf Dd2 growth	C diff HTS	others
CC(C)CC#Cc1cnc2c(c1)C(=O)N([C@@H](C)CO)C[C@H](C)[C@@H](CN(C)Cc1ccccc1)O2	48	-38	-4
COc1ccccc1CNC(=O)C[C@@H]1C[C@@H]2c3cc(NC(=O)CC4CC4)ccc3O[C@@H]2[C@@H](CO)O1	16	-22	0
C[C@@H]1CN([C@@H](C)CO)C(=O)c2cccc(NS(=O)(=O)c3ccc(F)cc3)c2O[C@@H]1CN(C)C(=O)Nc1cccc2ccccc12	37	-64	-8
O=C(N[C@@H]1CC[C@H](CC(=O)N2CCCCC2)O[C@@H]1CO)c1ccccn1	-38	23	6
C[C@H](CO)N1C[C@H](C)[C@@H](CN(C)CC2CCOCC2)Oc2cc(C#Cc3ccccc3F)ccc2S1(=O)=O	122*	-65	13	T cruzi growth-2=99*;T cruzi growth-3=103*;NIH3T3 tox=-25;3T3 cytotox 2=43*
C[C@@H]1CN([C@H](C)CO)C(=O)c2cc(NC(=O)Nc3ccccc3)ccc2O[C@@H](C)CCCCO[C@H]1CN(C)S(=O)(=O)c1ccccc1	32	-79	nt
COc1ccc2c3c(n(C)c2c1)[C@@H](CO)N(C(=O)Nc1ccc(F)cc1)CC31CN(Cc2ccccn2)C1	nt	-57	-3
COc1ccc2c3c(n(C)c2c1)[C@@H](CO)N(C)CC31CN(S(=O)(=O)c2cn(C)cn2)C1	nt	12	13
COc1ccccc1CN1C[C@H](C)[C@H](OC)CN(C)C(=O)c2cc(NC(C)=O)ccc2OC[C@@H]1C	-24	13	nt

Screening data (PubChem BioAssay)
